# Data from PubChem BioAssay AID504467 (National Center for Advancing Translational Sciences (NCATS), 2011).
# Screen size: about 330,000 compounds; about 7,700 (2.3%) were called active. About 26% were inconclusive and are not listed. Calls follow the shape of the dose curve; as a rule, active = well fitted inhibition curve with a large enough effect; inconclusive = small, poorly fitted or top-dose-only effect, or effect the other way; inactive = flat fitted curve, though single readings scatter. What follows is part of a selection rich in actives, with near analogues and random picks from the rest. Entries that show only a call come without a potency.
# Experiment: qHTS screen for small molecules that inhibit ELG1-dependent DNA repair in human embryonic kidney (HEK293T) cells expressing luciferase-tagged ELG1; also: nearly all actives have a fitted effect of over 55% in size
# Conditions: HEK293T ELG1-luciferase reporter, luminescence, 16 h, DNA damage induced by 5-fluorouridine; series mostly up to 46.1 µM
# Summary of the method: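 Luminescence from the luciferase reporter, measured 30 min after ONE-Glo reagent at room temperature, was the read-out. Beforehand, 2,000 cells per well were exposed for 16 hr at 37 °C to 5-fluorouridine together with compound or vehicle.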
# Potency is read from the fitted curve at half-maximal effect.
row,SMILES,Potency
1,c1ccc(-c2nc(NCc3ccco3)c3ccccc3n2)cc1,inactive
2,Cc1[nH]c2ccccc2c1C(=O)COC(=O)C(C)C,inactive
3,O=c1[nH]c(N2CCN(Cc3ccc4c(c3)OCO4)CC2)nc2c1CCCC2,inactive
4,CC(C)C(NC(=O)c1c(F)cccc1F)C(=O)NCc1ccncc1 (configuration not stated),inactive
5,Cc1ccc(NC(=S)N(CCN2CCCCC2)Cc2ccco2)cc1C,inactive
6,CN1CCN(S(=O)(=O)c2ccc(N3CCN(c4ccccc4O)CC3)c([N+](=O)[O-])c2)CC1,inactive
7,Cc1[nH]c2ccccc2c1CCN(Cc1cccs1)C(=S)NC(C)(C)C,inactive
8,CCN(CC)CCCNC(=O)c1c(O)c2cc(F)cc3c2n(c1=O)C(C)CC3 (configuration not stated),inactive
9,O=C(N/N=C/c1ccc(O)c2ccccc12)c1cccnc1,inactive
10,CCCCNC(=O)N(O)C1N(/N=C/c2ccccc2O)C(=S)SC1(C)C (configuration not stated),inactive
11,CCOC(=O)c1cccc(NC(=O)CCc2c(C)nc3ncnn3c2C)c1,inactive
12,COCCOC(=O)c1[nH]c2c(c1C)C(=O)CC(c1ccc(OC)cc1)C2 (configuration not stated),inactive
13,O=C1C=C(c2cc(C(F)(F)F)cc(C(F)(F)F)c2)C[C@@H](c2ccc3c(c2)OCO3)C1,inactive
14,CC1C(=O)N(Cc2ccccc2)c2ccccc2N1C(=O)c1ccccc1 (configuration not stated),25.9 µM (active)
15,Nc1nnc(SCC(=O)Nc2ccc3nc(SCC(=O)Nc4ccccc4)sc3c2)s1,1.84 µM (active)
16,Cc1c(NC(=O)CSc2nnc(-c3cccnc3)n2N)c(=O)n(-c2ccccc2)n1C,inactive
17,CCN(C[C@H]1N[C@@](CC)(C(=O)OC)[C@H]2C(=O)N(C)C(=O)[C@@H]12)C(=O)Nc1ccc(F)cc1,inactive
18,COc1ccc2[nH]c(=O)c(CN(Cc3nnnn3CCc3ccccc3)CC3CCCO3)cc2c1 (configuration not stated),inactive
19,Cc1ccc(NC(=O)c2ccc(Cl)nc2)cc1S(=O)(=O)N1CCOCC1,23.1 µM (active)
20,COc1ccc(-c2nnc(NC(=O)CS(=O)(=O)c3ccc(Cl)cc3)o2)c(OC)c1,inactive
21,CCCN(CC1CC1)C(=S)NC(=O)c1ccccc1Br,inactive

row,SMILES,Potency
1,COc1ccccc1N1CCN(C(=O)C2Cc3ccccc3CN2C(=O)c2ccco2)CC1 (configuration not stated),inactive
2,COc1ccc(OC)c(Nc2nc3ccccc3n3cnnc23)c1,14.6 µM (active)
3,COc1cccc(NC(=O)c2cc(S(=O)(=O)N3CCc4ccccc43)cn2C)c1,inactive
4,CCCNC(=O)Nc1ccccc1C(=O)Nc1ccc(OC)cc1,inactive
5,O=[N+]([O-])c1ccccc1Nc1ccc(O)cc1,inactive
6,CCN(C(=O)CSc1nnnn1-c1ccc(OC)cc1)C1CCS(=O)(=O)C1 (configuration not stated),inactive
7,Cc1ccc(C(=O)OCC(=O)NCc2cc(C)c(O)c(C)c2)cc1S(=O)(=O)N1CCCCC1,7.3 µM (active)
8,Cc1ccc(C)c(S(=O)(=O)N2CCN(CC(=O)Nc3ccc([N+](=O)[O-])cc3)CC2)c1,14.6 µM (active)
9,CCNC(=S)N(CCc1c(C)[nH]c2ccc(C)cc12)Cc1ccco1,inactive
10,CCC(=O)OCCNc1nc(-c2ccccc2)nc2ccccc12,inactive
11,COc1ccc(Cn2c(=S)[nH]c3cc(C(=O)NCCCN4CCOCC4)ccc3c2=O)cc1,inactive
12,NC(=O)c1sc2nc3c(c(-c4ccccc4)c2c1N)CCC3,4.11 µM (active)
13,Cc1cc(C)cc(NC(=O)C2CCCN(S(=O)(=O)c3ccc4[nH]c(=O)ccc4c3)C2)c1 (configuration not stated),inactive
14,COc1ccc(NC(=O)c2sc(N)nc2-c2ccccc2)cc1,inactive
15,COc1ccc(C(=O)COC(=O)c2ccc([N+](=O)[O-])s2)cc1OC,inactive
16,COc1ccc(NC(=O)C2CCCN(S(=O)(=O)c3cccc4cccnc34)C2)cc1OC (configuration not stated),20.6 µM (active)
17,CCN(CC)S(=O)(=O)c1ccc(CNC(=O)CN2C(=O)NC3(CCc4ccccc43)C2=O)cc1 (configuration not stated),inactive
18,Cc1ccc(C(=O)O)cc1NC(=O)c1ccc(Cn2nc(C)c(Cl)c2C)o1,inactive
19,CCc1nc(SCC(=O)Nc2ccccc2OC)n[nH]1,inactive
20,O=C(NCc1ccc(Cl)cc1)C1CCN(S(=O)(=O)c2cccs2)CC1,inactive
21,O=C(NCc1cccs1)C1CCN(S(=O)(=O)c2ccc(Cl)cc2)CC1,inactive

row,SMILES,Potency
1,CN(C)C(=O)CCc1ccc2c3c([nH]c2c1)[C@]1(CCC2CCCC2)[C@@H](C(=O)N2CCOCC2)C[C@H](CC(=O)NCc2ccco2)C(=O)N1CC3,inactive
2,NC(=O)COC(=O)/C=C/c1ccc2ccccc2n1,inactive
3,COc1ccc(N(CC(=O)NCc2ccc(F)cc2)C(=O)CCC(=O)Nc2nccs2)cc1,inactive
4,O=C(CNCc1cccs1)Nc1cc(S(=O)(=O)N2CCCC2)ccc1Cl,16.4 µM (active)
5,COc1ccc(S(=O)(=O)N2CCOCC2)cc1NC(=O)CSc1nnc(NC2CC2)s1,inactive
6,Cn1ccsc1=NC(=O)c1cc(S(=O)(=O)N2CCOCC2)ccc1Cl,inactive
7,CSc1ncccc1C(=O)Nc1cccc(S(=O)(=O)N2CCOCC2)c1,inactive
8,COc1ccc(-c2nn(C)c(=O)c3ccccc23)cc1CNC(=O)C1CCCCC1,20.6 µM (active)
9,O=C(NC(=S)Nc1ccccc1N1CCCCC1)c1ccc(F)cc1,inactive
10,O=C(Nc1ccc(-c2csc(Nc3cccc(C(F)(F)F)c3)n2)cc1)c1cccc(C(F)(F)F)c1,10.3 µM (active)
11,Cc1c(Cl)c([N+](=O)[O-])nn1CCCC(=O)Nc1cc(Cl)ccc1Cl,inactive
12,Cc1cc(C)c(S(=O)(=O)NCC(c2ccc3c(c2)OCO3)N2CCOCC2)c(C)c1 (configuration not stated),inactive
13,CC[C@]1(C(=O)OC)[C@H]2C(=O)N(C)C(=O)[C@H]2[C@H]2CN(C)C(=NCc3ccccc3)N21,inactive
14,COc1ccccc1C(=O)N1CC2(C)CC1CC(C)(C)C2 (configuration not stated),inactive
15,CCCCN(C(=O)C1CCC1)c1c(N)n(Cc2ccccc2)c(=O)[nH]c1=O,inactive
16,COc1ccccc1N1CCN(C(=O)c2ccc(NC3=NC4CS(=O)(=O)CC4S3)cc2)CC1 (configuration not stated),inactive
17,CC(C)(C)OC(=O)C[C@H]1C/C=C\C[C@@H](CC(=O)N[C@H](CO)Cc2ccccc2)C(=O)NC[C@@H](c2ccccc2)OC1=O,inactive
18,COc1ccc(-c2csc(NC(=O)c3ccc(N4C(=O)CCC4=O)cc3)n2)cc1OC,inactive
19,COCCn1c(SCC(=O)Nc2cc(OC)ccc2OC)nc2c(c1=O)SC(C)C2 (configuration not stated),inactive
20,CCc1ccc(S(=O)(=O)N/N=C\c2ccc([N+](=O)[O-])o2)cc1,inactive
